Substitutions are numbered along the chain they refer to.

One experiment concerns the target T1, SALL4 ZFC4 R900W (HT-SELEX) (Mus musculus, UniProt Q8BX22 870-940, R900W).
T1 sequence: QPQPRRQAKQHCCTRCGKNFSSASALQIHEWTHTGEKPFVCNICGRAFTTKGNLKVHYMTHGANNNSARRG
As to the kind of experiment: HT-SELEX; high values mean tight binding. The conditions noted are these: protein: recombinant; vector His6-GST; dsDNA, one strand shown. A digest of the protocol:
(§1)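 DNA from a random library (1.5 µg in the first cycle, 200 ng afterwards) was incubated with purified recombinant mouse SALL4 zinc finger cluster 4, residues 870–940 (1 µg), for 10 min at room temperature in 100 µl buffer: 10 mM Tris–HCl pH 7.5, 50 mM NaCl, poly(dI-dC), DTT. Bound complexes were pulled down on Ni2+ beads, washed and PCR-amplified, and the selection was repeated for up to 6 cycles in triplicate. MiSeq reads were scanned for 6-mers, and binding signal is each canonical k-mer's read fraction as fold change over the initial random library.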
ATTTTG: the binding signal is 1.5 ± 0.0395 fold-change vs cycle 0.
The same measure, in the same setting: to GACGGA belongs 0.427 ± 0.0141 fold-change vs cycle 0; to ATATTG, 1.8 ± 0.105 fold-change vs cycle 0; to TAAGTA, 2.23 ± 0.16 fold-change vs cycle 0.
With CCTGAG, the binding signal was 0.614 ± 0.0126 fold-change vs cycle 0.
The same measure, in the same setting: next, AAAGAC: 1.29 ± 0.0526 fold-change vs cycle 0; ACTACT: 1.52 ± 0.107 fold-change vs cycle 0; ACATAC: 1.4 ± 0.0493 fold-change vs cycle 0.
On the same count and under the same terms, next, AACCTT: 1.5 ± 0.0445 fold-change vs cycle 0; CAACCC: 0.488 ± 0.0225 fold-change vs cycle 0; AAAGCG: 0.489 ± 0.0338 fold-change vs cycle 0.
As for AAATAT, the binding signal stood at 2.36 ± 0.147 fold-change vs cycle 0.
On the same count and under the same terms, next, ATGAAT: 2.16 ± 0.113 fold-change vs cycle 0.
On to AAACGG, for which the binding signal was 0.652 ± 0.023 fold-change vs cycle 0.
Same read-out and setting: to AACGCA belongs 0.544 ± 0.00766 fold-change vs cycle 0; to AATGCA, 1.11 ± 0.069 fold-change vs cycle 0; to AGGTGC, 0.389 ± 0.0132 fold-change vs cycle 0.
Consider AGGGAC, for which the binding signal amounted to 0.559 ± 0.0327 fold-change vs cycle 0.
As for TGATAA, the binding signal came to 2.08 ± 0.2 fold-change vs cycle 0.
Regarding AGACAA, the binding signal turned out to be 1.28 ± 0.0792 fold-change vs cycle 0.
Still for that read-out and setting: next, AGTCAT: 1.53 ± 0.0494 fold-change vs cycle 0; CCCTTA: 1.06 ± 0.0532 fold-change vs cycle 0.
The same measure, in the same setting: to TGGAAA belongs 1.27 ± 0.0696 fold-change vs cycle 0.
The same measure, in the same setting: next, GGTTGA: 0.876 ± 0.0229 fold-change vs cycle 0; CGTTTA: 1.15 ± 0.0184 fold-change vs cycle 0; ATCATG: 1.48 ± 0.0158 fold-change vs cycle 0.
In the case of AGGGAT, the binding signal was 1.11 ± 0.0341 fold-change vs cycle 0.
On to CCTTAG, for which the binding signal is 1.06 ± 0.0431 fold-change vs cycle 0.
For the sequence CCCATA, the binding signal was 0.917 ± 0.0435 fold-change vs cycle 0.
On to GTCTAA, for which the binding signal is 1.28 ± 0.0593 fold-change vs cycle 0.
Take TACCGA: the binding signal turned out to be 0.749 ± 0.0345 fold-change vs cycle 0.
The same measure, in the same setting: next, AAGCAA: 1.24 ± 0.0583 fold-change vs cycle 0; ATTCTA: 2.07 ± 0.113 fold-change vs cycle 0; ATTTTC: 1.68 ± 0.0202 fold-change vs cycle 0.
Turning to CATTAC, the binding signal is 1.52 ± 0.113 fold-change vs cycle 0.
Regarding AAATTC, the binding signal amounted to 1.66 ± 0.0813 fold-change vs cycle 0.
Same read-out and setting: next, AAATTG: 1.53 ± 0.0609 fold-change vs cycle 0; GAGCTC: 0.439 ± 0.0575 fold-change vs cycle 0.
On the same count and under the same terms, to ATAAAC belongs 2.02 ± 0.13 fold-change vs cycle 0; to CAGACG, 0.442 ± 0.0268 fold-change vs cycle 0.

A further experiment addresses T2, SALL4 ZFC4 G921D (HT-SELEX) (Mus musculus, UniProt Q8BX22 870-940, G921D).
T2 sequence: T1 sequence with W31R, G52D
As to the kind of experiment: HT-SELEX; high values mean tight binding. To be noted: protein: recombinant; vector His6-GST; dsDNA, one strand shown. A digest of the protocol: as §1
As for ATTTTG, the binding signal is 1.44 ± 0.0553 fold-change vs cycle 0.
The same measure, in the same setting: to GACGGA belongs 0.545 ± 0.0666 fold-change vs cycle 0; to ATATTG, 1.69 ± 0.149 fold-change vs cycle 0.
The same measure, in the same setting: next, TAAGTA: 1.89 ± 0.229 fold-change vs cycle 0; CCTGAG: 0.691 ± 0.0156 fold-change vs cycle 0; AAAGAC: 1.26 ± 0.0352 fold-change vs cycle 0.
Still for that read-out and setting: next, ACTACT: 1.43 ± 0.121 fold-change vs cycle 0; ACATAC: 1.33 ± 0.0922 fold-change vs cycle 0.
As to AACCTT, the binding signal came out at 1.39 ± 0.0775 fold-change vs cycle 0.
On the same count and under the same terms, to CAACCC belongs 0.582 ± 0.0463 fold-change vs cycle 0; to AAAGCG, 0.601 ± 0.0731 fold-change vs cycle 0; to AAATAT, 2.07 ± 0.227 fold-change vs cycle 0.
On the same count and under the same terms, to ATGAAT belongs 1.92 ± 0.161 fold-change vs cycle 0; to AAACGG, 0.713 ± 0.0232 fold-change vs cycle 0.
Regarding AACGCA, the binding signal came to 0.669 ± 0.0225 fold-change vs cycle 0.
For the sequence AATGCA, the binding signal is 1.15 ± 0.0324 fold-change vs cycle 0.
On the same count and under the same terms, to AGGTGC belongs 0.519 ± 0.0738 fold-change vs cycle 0; to AGGGAC, 0.674 ± 0.0751 fold-change vs cycle 0; to TGATAA, 1.87 ± 0.208 fold-change vs cycle 0.
Same read-out and setting: next, AGACAA: 1.26 ± 0.0604 fold-change vs cycle 0; AGTCAT: 1.46 ± 0.106 fold-change vs cycle 0; CCCTTA: 1.02 ± 0.0595 fold-change vs cycle 0.
For the sequence TGGAAA, the binding signal was found to be 1.23 ± 0.0625 fold-change vs cycle 0.
Still for that read-out and setting: next, GGTTGA: 0.9303 ± 0.00634 fold-change vs cycle 0; CGTTTA: 1.12 ± 0.0221 fold-change vs cycle 0.
On to ATCATG, for which the binding signal came to 1.4 ± 0.0239 fold-change vs cycle 0.
Same read-out and setting: to AGGGAT belongs 1.07 ± 0.0457 fold-change vs cycle 0; to CCTTAG, 1.04 ± 0.0492 fold-change vs cycle 0.
With CCCATA, the binding signal was determined as 0.905 ± 0.0367 fold-change vs cycle 0.
The same measure, in the same setting: to GTCTAA belongs 1.27 ± 0.0407 fold-change vs cycle 0; to TACCGA, 0.837 ± 0.0299 fold-change vs cycle 0.
With AAGCAA, the binding signal is 1.23 ± 0.0475 fold-change vs cycle 0.
ATTCTA: the binding signal came out at 1.81 ± 0.213 fold-change vs cycle 0.
Same read-out and setting: to ATTTTC belongs 1.56 ± 0.0749 fold-change vs cycle 0; to CATTAC, 1.41 ± 0.113 fold-change vs cycle 0.
Regarding AAATTC, the binding signal is 1.58 ± 0.109 fold-change vs cycle 0.
The same measure, in the same setting: next, AAATTG: 1.48 ± 0.0586 fold-change vs cycle 0; GAGCTC: 0.585 ± 0.0582 fold-change vs cycle 0.
Consider ATAAAC, for which the binding signal came out at 1.76 ± 0.163 fold-change vs cycle 0.
The same measure, in the same setting: next, CAGACG: 0.571 ± 0.085 fold-change vs cycle 0.

The values above are taken from article PMC9838217, “Structure of SALL4 zinc finger domain reveals link between AT-rich DNA binding and Okihiro syndrome”.
